Test results taken from the supplement of paper PMC11732987, “Enantioselective OTUD7B fragment discovery through chemoproteomics screening and high-throughput optimisation” (Communications Chemistry, 2025).

Legend:
Test in all cases: log2 ratio of Biotin-Ahx-Ub-VS probe labelling (fragment/DMSO); higher = less target engagement (more negative = stronger competition), active = hit call of the paper (q ≤ 0.05, log2 ratio ≤ -1)
Conditions in all cases: compound concentration: 200 uM; treatment time: 3 h
[1] = target: USP34 (UniProt Q70CQ2)
Method in brief: (§1)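 HEK293T lysate in Tris/CHAPS/IGEPAL buffer with protease inhibitors (495 µg per sample) was given fragment at 200 µM or vehicle for 3 h, in triplicate. It then received Biotin-Ahx-Ub-VS at 0.5 µM final for 1 h. Labelled DUBs were NeutrAvidin-enriched, digested with LysC and trypsin, and run by diaPASEF LC-MS/MS. Values are average log2 fragment/vehicle ratios by unpaired t-test on global-median-normalised Spectronaut quantities of proteins with ≥2 unique peptides.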

[2] = target: T1, USP36 (UniProt Q9P275)
T1 sequence (whole entry): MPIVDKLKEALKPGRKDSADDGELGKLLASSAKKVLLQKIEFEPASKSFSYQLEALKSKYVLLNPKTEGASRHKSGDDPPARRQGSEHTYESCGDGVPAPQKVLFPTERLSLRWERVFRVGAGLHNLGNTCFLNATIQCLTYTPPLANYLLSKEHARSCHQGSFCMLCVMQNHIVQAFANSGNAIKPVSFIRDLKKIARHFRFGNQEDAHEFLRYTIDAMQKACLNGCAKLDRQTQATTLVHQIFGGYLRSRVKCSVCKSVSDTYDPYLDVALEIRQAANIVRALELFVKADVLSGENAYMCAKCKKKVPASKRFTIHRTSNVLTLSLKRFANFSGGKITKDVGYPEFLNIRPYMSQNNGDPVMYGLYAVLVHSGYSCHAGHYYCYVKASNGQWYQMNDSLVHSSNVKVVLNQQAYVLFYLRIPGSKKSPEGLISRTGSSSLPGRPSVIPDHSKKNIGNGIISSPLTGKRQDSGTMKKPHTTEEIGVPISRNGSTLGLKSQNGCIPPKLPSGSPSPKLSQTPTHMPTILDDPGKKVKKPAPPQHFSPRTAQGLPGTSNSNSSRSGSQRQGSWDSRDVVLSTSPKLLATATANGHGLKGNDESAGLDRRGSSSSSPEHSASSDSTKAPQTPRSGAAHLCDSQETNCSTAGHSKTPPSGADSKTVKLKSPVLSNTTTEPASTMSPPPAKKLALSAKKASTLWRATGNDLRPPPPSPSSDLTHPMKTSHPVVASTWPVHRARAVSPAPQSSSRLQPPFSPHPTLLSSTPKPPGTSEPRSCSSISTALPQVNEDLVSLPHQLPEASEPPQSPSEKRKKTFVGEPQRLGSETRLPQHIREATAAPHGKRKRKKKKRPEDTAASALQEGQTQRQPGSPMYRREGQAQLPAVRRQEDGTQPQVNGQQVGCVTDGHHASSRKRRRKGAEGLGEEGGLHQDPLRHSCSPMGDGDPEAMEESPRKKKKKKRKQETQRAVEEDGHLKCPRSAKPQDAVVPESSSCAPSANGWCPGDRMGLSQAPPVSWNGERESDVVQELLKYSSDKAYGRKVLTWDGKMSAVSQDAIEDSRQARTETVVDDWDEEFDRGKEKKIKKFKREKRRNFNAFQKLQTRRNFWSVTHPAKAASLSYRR
Method in brief: as §1

[3] = target: T2, USP38 (UniProt Q8NB14)
T2 sequence (whole entry): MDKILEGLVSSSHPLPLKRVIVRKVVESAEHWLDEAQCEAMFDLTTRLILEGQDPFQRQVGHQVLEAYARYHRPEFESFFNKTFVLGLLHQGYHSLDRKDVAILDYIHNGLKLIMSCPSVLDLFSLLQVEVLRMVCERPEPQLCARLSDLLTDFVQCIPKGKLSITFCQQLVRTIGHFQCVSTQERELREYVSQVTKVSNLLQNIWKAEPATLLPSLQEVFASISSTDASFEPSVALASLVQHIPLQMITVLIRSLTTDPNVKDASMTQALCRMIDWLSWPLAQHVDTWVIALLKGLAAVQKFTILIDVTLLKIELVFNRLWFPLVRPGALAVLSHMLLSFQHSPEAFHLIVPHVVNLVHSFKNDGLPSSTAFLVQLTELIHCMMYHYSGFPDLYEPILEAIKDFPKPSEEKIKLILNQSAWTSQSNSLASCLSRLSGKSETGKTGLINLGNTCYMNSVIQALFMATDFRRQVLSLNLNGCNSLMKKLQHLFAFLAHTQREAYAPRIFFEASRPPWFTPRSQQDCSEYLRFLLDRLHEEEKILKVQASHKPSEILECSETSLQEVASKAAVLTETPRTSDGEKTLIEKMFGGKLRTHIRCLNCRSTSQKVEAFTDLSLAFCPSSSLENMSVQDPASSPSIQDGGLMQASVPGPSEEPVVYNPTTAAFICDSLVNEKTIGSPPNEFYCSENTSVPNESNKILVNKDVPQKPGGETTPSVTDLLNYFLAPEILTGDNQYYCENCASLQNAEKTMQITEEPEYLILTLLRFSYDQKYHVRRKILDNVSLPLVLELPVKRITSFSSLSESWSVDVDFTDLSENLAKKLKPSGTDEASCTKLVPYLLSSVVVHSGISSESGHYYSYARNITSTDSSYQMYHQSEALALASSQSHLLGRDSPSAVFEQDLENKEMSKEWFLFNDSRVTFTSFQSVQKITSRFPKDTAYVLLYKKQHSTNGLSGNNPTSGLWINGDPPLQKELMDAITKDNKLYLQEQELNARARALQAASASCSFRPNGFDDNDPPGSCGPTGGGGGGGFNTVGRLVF
Method in brief: as §1

[4] = target: T3, USP39 (UniProt Q53GS9)
T3 sequence (whole entry): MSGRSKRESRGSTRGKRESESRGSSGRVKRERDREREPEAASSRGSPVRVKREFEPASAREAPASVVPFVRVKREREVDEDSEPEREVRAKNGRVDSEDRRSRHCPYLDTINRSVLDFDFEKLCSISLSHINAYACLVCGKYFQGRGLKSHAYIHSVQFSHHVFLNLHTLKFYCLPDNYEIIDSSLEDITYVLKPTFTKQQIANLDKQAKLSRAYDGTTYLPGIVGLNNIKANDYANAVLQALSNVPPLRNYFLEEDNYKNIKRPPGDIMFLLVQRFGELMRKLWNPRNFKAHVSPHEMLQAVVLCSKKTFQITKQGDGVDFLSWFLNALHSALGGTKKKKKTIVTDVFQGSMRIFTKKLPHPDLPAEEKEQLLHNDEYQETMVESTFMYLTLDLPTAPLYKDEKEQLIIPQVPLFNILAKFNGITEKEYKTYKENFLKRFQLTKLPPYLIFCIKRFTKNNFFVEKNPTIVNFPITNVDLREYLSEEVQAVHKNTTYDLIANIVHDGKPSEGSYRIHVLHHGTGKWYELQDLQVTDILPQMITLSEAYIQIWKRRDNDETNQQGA
Method in brief: as §1

[5] = target: T4, USP4 (UniProt Q13107)
T4 sequence (whole entry): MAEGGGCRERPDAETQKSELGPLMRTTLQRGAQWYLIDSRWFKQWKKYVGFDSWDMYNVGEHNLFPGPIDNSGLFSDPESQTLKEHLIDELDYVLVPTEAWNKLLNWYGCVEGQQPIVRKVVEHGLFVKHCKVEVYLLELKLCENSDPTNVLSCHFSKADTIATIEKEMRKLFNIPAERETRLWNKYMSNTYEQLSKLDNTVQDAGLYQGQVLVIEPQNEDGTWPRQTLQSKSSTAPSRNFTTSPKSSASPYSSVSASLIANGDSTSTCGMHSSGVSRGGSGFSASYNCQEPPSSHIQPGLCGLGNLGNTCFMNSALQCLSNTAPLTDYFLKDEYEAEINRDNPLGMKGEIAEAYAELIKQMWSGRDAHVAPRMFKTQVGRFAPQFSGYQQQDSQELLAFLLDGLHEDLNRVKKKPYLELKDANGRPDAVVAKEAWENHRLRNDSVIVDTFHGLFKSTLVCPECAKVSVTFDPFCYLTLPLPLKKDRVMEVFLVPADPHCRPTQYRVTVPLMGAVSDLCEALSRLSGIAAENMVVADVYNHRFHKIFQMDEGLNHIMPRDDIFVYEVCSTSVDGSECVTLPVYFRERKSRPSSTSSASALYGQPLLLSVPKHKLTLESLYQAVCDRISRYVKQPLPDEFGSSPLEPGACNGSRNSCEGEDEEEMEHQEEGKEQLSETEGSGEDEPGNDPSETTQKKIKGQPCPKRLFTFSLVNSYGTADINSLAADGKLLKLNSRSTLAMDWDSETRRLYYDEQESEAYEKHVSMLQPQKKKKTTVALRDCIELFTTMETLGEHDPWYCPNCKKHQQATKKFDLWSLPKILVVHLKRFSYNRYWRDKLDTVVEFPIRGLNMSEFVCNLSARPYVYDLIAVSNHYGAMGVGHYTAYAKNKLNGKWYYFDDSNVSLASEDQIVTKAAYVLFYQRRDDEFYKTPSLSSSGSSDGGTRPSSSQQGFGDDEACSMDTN
Method in brief: as §1

Measured: log2 ratio of Biotin-Ahx-Ub-VS probe labelling

Sequence of USP34 (Q70CQ2 whole entry, the tested form may be a part): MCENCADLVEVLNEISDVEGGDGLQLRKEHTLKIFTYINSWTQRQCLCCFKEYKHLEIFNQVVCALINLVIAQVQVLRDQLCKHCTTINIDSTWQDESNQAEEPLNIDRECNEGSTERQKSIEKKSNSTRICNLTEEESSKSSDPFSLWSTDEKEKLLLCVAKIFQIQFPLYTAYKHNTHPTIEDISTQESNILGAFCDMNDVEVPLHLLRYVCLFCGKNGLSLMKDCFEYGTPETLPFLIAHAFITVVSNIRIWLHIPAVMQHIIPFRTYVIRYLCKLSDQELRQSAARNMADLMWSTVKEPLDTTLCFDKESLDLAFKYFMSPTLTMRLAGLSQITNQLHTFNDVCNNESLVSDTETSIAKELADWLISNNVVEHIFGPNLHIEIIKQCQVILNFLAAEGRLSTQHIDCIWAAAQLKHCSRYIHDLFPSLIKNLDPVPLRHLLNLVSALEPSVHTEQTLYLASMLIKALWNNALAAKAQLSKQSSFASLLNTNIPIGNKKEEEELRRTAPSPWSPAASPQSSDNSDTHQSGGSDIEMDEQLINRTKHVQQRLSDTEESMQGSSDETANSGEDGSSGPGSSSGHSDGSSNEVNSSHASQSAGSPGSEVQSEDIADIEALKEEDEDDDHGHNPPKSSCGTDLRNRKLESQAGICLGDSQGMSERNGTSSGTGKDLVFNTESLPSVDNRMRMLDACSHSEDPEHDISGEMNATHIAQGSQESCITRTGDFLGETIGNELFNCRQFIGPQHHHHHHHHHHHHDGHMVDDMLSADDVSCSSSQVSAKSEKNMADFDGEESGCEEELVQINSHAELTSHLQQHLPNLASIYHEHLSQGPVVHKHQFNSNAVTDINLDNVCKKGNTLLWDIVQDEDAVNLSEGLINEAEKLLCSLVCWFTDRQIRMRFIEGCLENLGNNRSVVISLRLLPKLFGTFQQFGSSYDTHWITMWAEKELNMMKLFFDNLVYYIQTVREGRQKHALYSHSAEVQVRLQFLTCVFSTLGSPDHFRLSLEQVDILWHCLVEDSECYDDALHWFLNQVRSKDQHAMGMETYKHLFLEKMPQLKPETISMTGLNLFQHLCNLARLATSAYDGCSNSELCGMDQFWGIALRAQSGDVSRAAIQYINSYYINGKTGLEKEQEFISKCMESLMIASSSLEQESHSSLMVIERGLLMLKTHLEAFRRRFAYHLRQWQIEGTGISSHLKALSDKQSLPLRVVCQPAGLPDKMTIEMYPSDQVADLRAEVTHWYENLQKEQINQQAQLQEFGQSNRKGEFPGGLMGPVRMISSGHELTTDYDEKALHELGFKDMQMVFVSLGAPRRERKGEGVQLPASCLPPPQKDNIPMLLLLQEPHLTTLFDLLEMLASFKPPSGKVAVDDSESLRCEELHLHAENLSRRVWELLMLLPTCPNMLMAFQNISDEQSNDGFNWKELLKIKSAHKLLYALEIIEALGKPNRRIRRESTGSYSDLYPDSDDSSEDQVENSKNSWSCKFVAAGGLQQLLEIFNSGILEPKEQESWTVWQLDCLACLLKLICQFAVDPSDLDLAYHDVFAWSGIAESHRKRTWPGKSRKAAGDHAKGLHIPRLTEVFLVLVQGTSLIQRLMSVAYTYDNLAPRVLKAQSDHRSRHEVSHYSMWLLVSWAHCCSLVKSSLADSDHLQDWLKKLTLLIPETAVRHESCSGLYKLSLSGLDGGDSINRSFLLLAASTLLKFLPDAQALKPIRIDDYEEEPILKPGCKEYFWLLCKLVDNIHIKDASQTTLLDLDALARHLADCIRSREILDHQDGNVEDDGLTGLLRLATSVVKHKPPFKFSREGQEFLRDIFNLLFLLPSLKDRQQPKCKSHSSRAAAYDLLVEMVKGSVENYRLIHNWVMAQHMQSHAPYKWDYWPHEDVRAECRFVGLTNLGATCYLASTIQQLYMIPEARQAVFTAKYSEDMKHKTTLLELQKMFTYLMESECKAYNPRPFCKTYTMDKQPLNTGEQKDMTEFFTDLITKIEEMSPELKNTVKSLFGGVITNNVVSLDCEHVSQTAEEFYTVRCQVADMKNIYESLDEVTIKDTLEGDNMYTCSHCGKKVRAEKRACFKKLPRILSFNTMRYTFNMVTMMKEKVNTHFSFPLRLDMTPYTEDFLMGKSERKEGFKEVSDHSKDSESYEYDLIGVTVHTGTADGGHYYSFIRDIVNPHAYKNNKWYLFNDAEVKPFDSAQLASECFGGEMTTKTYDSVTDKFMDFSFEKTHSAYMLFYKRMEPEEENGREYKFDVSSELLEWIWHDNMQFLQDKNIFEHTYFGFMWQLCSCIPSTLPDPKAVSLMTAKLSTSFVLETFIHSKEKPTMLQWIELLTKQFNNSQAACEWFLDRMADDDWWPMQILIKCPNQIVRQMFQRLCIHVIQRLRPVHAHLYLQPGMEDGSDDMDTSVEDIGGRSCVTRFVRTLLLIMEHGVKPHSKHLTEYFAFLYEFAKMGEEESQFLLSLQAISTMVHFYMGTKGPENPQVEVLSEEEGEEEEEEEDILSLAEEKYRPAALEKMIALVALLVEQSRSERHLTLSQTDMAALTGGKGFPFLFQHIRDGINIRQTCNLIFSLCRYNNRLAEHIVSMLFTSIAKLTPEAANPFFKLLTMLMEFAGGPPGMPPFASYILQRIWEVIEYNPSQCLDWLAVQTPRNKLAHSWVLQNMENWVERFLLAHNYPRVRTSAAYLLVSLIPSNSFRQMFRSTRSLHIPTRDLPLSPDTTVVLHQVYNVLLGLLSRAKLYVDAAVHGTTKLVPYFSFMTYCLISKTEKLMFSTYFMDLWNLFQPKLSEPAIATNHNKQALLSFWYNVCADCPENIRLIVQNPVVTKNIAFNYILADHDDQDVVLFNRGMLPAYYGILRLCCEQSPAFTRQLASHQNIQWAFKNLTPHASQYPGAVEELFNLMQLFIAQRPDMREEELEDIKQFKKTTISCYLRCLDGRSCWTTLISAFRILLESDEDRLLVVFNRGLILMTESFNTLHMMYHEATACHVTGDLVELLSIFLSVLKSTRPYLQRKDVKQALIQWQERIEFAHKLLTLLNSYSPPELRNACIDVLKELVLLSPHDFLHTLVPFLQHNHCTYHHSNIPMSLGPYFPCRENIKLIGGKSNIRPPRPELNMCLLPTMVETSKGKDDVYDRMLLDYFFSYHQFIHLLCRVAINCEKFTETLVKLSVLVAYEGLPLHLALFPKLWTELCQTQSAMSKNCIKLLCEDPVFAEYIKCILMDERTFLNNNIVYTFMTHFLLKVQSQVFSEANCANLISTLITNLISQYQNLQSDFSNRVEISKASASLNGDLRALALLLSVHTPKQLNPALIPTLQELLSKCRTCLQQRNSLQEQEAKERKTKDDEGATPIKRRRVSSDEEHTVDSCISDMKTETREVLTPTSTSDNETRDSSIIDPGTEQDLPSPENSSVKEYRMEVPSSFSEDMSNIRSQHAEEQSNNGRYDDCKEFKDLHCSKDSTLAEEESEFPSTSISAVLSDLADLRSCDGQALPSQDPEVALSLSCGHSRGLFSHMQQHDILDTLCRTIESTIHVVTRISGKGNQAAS

Cc1ccc(CC(CO)CNC(=O)CCl)cc1 (stereo not given)
inactive: [1] -0.117 | [2] -0.19 | [3] -0.239 | [4] -0.321 | [5] -0.14
